Results: the supplement of paper PMC8975748
Where a name gives a salt, the structure may show the parent alone. ± gives the standard deviation of the averaged measurements.

Key:
[1] = tested on: Saccharomyces cerevisiae BY4741 SeMeCo community; test: mean cell size (pixel area) (pixels); higher = larger cells; details: 10 µM; 24 h; SM minimal medium
Outline: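 A four-plasmid fluorescent Saccharomyces cerevisiae BY4741 community was tested; each plasmid complements one auxotrophy and carries a fluorescent marker. An overnight preculture at OD600 = 1.0 was diluted to OD600 = 0.3, and 70 µl was added to 384-well plates acoustically predosed with drug (final 10 µM) in SM medium for 24 h. Cells were fixed with paraformaldehyde and imaged by automated confocal microscopy, with analysis in Harmony. Mean cell pixel area per well is averaged over 3 replicates. Same SeMeCo high-content imaging drug screen: Selleck FDA-approved drugs at 10 µM, 24 h in SM medium, 384-well plates, 3 replicates.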

[2] = tested on: Saccharomyces cerevisiae BY4741 SeMeCo community; test: z-score of subpopulation abundance vs DMSO median, subpopulation auxotrophic for M; higher = larger share of this subpopulation than in DMSO controls; details: 10 µM; 24 h; SM minimal medium; subpopulation (auxotrophy): M
Outline: (§1)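 A Saccharomyces cerevisiae BY4741 community carried four plasmids, each restoring one auxotrophy and encoding a distinct fluorescent protein. It was pre-grown overnight to OD600 1.0, diluted to 0.3, and 70 µl was added to 384-well plates acoustically predosed with library drugs (10 µM final), then grown 24 h in minimal SM medium. Cells were paraformaldehyde-fixed and imaged by automated confocal microscopy, with single-auxotroph fluorescent strains setting thresholds and autofluorescence correction. Each subpopulation's abundance was scored as a z-score against the vehicle-well median.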

[3] = tested on: Saccharomyces cerevisiae BY4741 SeMeCo community; test: z-score of subpopulation abundance vs DMSO median, subpopulation auxotrophic for L; higher = larger share of this subpopulation than in DMSO controls; details: 10 µM; 24 h; SM minimal medium; subpopulation (auxotrophy): L
Outline: as §1

[4] = tested on: Saccharomyces cerevisiae BY4741 SeMeCo community; test: z-score of subpopulation abundance vs DMSO median, subpopulation auxotrophic for U; higher = larger share of this subpopulation than in DMSO controls; details: 10 µM; 24 h; SM minimal medium; subpopulation (auxotrophy): U
Outline: as §1

[5] = tested on: Saccharomyces cerevisiae BY4741 SeMeCo community; test: z-score of subpopulation abundance vs DMSO median, subpopulation auxotrophic for H; higher = larger share of this subpopulation than in DMSO controls; details: 10 µM; 24 h; SM minimal medium; subpopulation (auxotrophy): H
Outline: as §1

[6] = tested on: Saccharomyces cerevisiae BY4741 SeMeCo community; test: z-score of subpopulation abundance vs DMSO median, subpopulation auxotrophic for LU; higher = larger share of this subpopulation than in DMSO controls; details: 10 µM; 24 h; SM minimal medium; subpopulation (auxotrophy): LU
Outline: as §1

[7] = tested on: Saccharomyces cerevisiae BY4741 SeMeCo community; test: z-score of subpopulation abundance vs DMSO median, subpopulation auxotrophic for LM; higher = larger share of this subpopulation than in DMSO controls; details: 10 µM; 24 h; SM minimal medium; subpopulation (auxotrophy): LM
Outline: as §1

[8] = tested on: Saccharomyces cerevisiae BY4741 SeMeCo community; test: z-score of subpopulation abundance vs DMSO median, subpopulation auxotrophic for HM; higher = larger share of this subpopulation than in DMSO controls; details: 10 µM; 24 h; SM minimal medium; subpopulation (auxotrophy): HM
Outline: as §1

[9] = tested on: Saccharomyces cerevisiae BY4741 SeMeCo community; test: z-score of subpopulation abundance vs DMSO median, subpopulation auxotrophic for HU; higher = larger share of this subpopulation than in DMSO controls; details: 10 µM; 24 h; SM minimal medium; subpopulation (auxotrophy): HU
Outline: as §1

[10] = tested on: Saccharomyces cerevisiae BY4741 SeMeCo community; test: z-score of subpopulation abundance vs DMSO median, subpopulation auxotrophic for UM; higher = larger share of this subpopulation than in DMSO controls; details: 10 µM; 24 h; SM minimal medium; subpopulation (auxotrophy): UM
Outline: as §1

[11] = tested on: Saccharomyces cerevisiae BY4741 SeMeCo community; test: z-score of subpopulation abundance vs DMSO median, subpopulation auxotrophic for HLU; higher = larger share of this subpopulation than in DMSO controls; details: 10 µM; 24 h; SM minimal medium; subpopulation (auxotrophy): HLU
Outline: as §1

[12] = tested on: Saccharomyces cerevisiae BY4741 SeMeCo community; test: z-score of subpopulation abundance vs DMSO median, subpopulation auxotrophic for HLM; higher = larger share of this subpopulation than in DMSO controls; details: 10 µM; 24 h; SM minimal medium; subpopulation (auxotrophy): HLM
Outline: as §1

[13] = tested on: Saccharomyces cerevisiae BY4741 SeMeCo community; test: z-score of subpopulation abundance vs DMSO median, subpopulation auxotrophic for HUM; higher = larger share of this subpopulation than in DMSO controls; details: 10 µM; 24 h; SM minimal medium; subpopulation (auxotrophy): HUM
Outline: as §1

[14] = tested on: Saccharomyces cerevisiae BY4741 SeMeCo community; test: z-score of subpopulation abundance vs DMSO median, subpopulation auxotrophic for LUM; higher = larger share of this subpopulation than in DMSO controls; details: 10 µM; 24 h; SM minimal medium; subpopulation (auxotrophy): LUM
Outline: as §1

[15] = tested on: Saccharomyces cerevisiae BY4741 SeMeCo community; test: z-score of subpopulation abundance vs DMSO median, subpopulation auxotrophic for HLUM; higher = larger share of this subpopulation than in DMSO controls; details: 10 µM; 24 h; SM minimal medium; subpopulation (auxotrophy): HLUM
Outline: as §1

[16] = tested on: Saccharomyces cerevisiae BY4741 SeMeCo community; test: z-score of prototroph abundance vs DMSO median; higher = larger share of this subpopulation than in DMSO controls; details: 10 µM; 24 h; SM minimal medium; subpopulation (auxotrophy): Prototroph
Outline: as §1

[17] = tested on: Saccharomyces cerevisiae BY4741 SeMeCo community; test: z-score of subpopulation abundance vs DMSO median, subpopulation auxotrophic for HL; higher = larger share of this subpopulation than in DMSO controls; details: 10 µM; 24 h; SM minimal medium; subpopulation (auxotrophy): HL
Outline: as §1

Row | SMILES | mean cell size [1] | z-score of subpopulation abundance [2] | z-score of subpopulation abundance [3] | z-score of subpopulation abundance [4] | z-score of subpopulation abundance [5] | z-score of subpopulation abundance [6] | z-score of subpopulation abundance [7] | z-score of subpopulation abundance [8] | z-score of subpopulation abundance [9] | z-score of subpopulation abundance [10] | z-score of subpopulation abundance [11] | z-score of subpopulation abundance [12] | z-score of subpopulation abundance [13] | z-score of subpopulation abundance [14] | z-score of subpopulation abundance [15] | z-score of prototroph abundance [16] | z-score of subpopulation abundance [17]
1 | CC(C[N+](C)(C)C)OC(N)=O (stereo not drawn) [Bethanechol chloride] | 12.5 ± 0.12 | -0.79 | 0.42 | 0.7 | 0.23 | 0.8 | -0.56 | 0.07 | 0.89 | -0.21 | 1.45 | 0.1 | -0.33 | -0.42 | -0.3 | – | –
2 | O=C1N=C(O)NC1(c1ccccc1)c1ccccc1 [Phenytoin Sodium] | 12.527 ± 0.0075 | -0.37 | 0.11 | 1.21 | – | 0.96 | -0.6 | -1.02 | -0.05 | – | 0.17 | 0.15 | 0.83 | -0.31 | 1.18 | -0.72 | -0.83
3 | Nc1nc2[nH]cc(CCc3ccc(C(=O)N[C@@H](CCC(=O)O)C(=O)O)cc3)c2c(=O)[nH]1 [Pemetrexed] | 14.85 ± 0.13 | -9.06 | 1.61 | -1.55 | – | 0.04 | -3.17 | -4.62 | 2.15 | – | 4.74 | 0.42 | -4.52 | -3.17 | -1.01 | 3.89 | 2.81
4 | CC(=O)O[C@]1(C(C)=O)CC[C@H]2[C@@H]3C[C@H](C)C4=CC(=O)CC[C@]4(C)[C@H]3CC[C@@]21C [Medroxyprogesterone acetate] | 12.6 ± 0.18 | 0.21 | -0.93 | 0.34 | 0.12 | 0.01 | -0.1 | 0.17 | 0.62 | 0.34 | -0.17 | -0.12 | -0.19 | -0.28 | -0.36 | 0.03 | –
5 | CCCc1nc(C)c2c(=O)nc(-c3cc(S(=O)(=O)N4CCN(CC)CC4)ccc3OCC)[nH]n12 [Vardenafil HCl Trihydrate] | 12.53 ± 0.092 | 0.64 | 0.04 | 1.19 | 0.41 | 0.67 | -1.19 | 0.87 | 1.92 | 0.56 | 0.57 | -0.16 | 0.81 | -0.24 | 0.24 | -0.75 | –
6 | CONC(=O)Nc1ccc(-c2sc3c(c2CN(C)C)c(=O)n(-c2ccc(OC)nn2)c(=O)n3Cc2c(F)cccc2F)cc1 [Relugolix] | 12.2 ± 0.23 | -1.52 | 0.15 | 0.32 | 0.68 | -0.09 | -0.08 | -0.86 | 0.09 | -0.12 | 0.32 | -0.07 | -0.45 | 0.11 | 0.58 | – | -0.26
7 | N[C@@H]1CONC1=O [D-Cycloserine] | 11.8 ± 0.15 | -0.07 | 1.05 | -1 | 1.3 | -0.16 | 0.54 | -0.26 | -0.43 | -0.3 | 0.51 | 0.38 | 0.3 | 0.83 | 0.69 | -0.18 | 0.99
8 | CC/C(=C(\c1ccccc1)c1ccc(OCCN(C)C)cc1)c1ccccc1 [Tamoxifen Citrate] | 11.7 ± 0.14 | -1.11 | -0.42 | 0.72 | 1.16 | 0.35 | -0.23 | 0.16 | 0.74 | 1.43 | 0.36 | -0.48 | 1.07 | 0.58 | -0.65 | – | 0.64
9 | CC1=C(C(=O)OC(C)C)C(c2cccc([N+](=O)[O-])c2)C(C(=O)OC2CN(C(c3ccccc3)c3ccccc3)C2)=C(N)N1 (stereo not drawn) [Azelnidipine] | 12.5 ± 0.34 | -0.27 | -0.9 | 0.39 | 0.22 | 0.86 | -0.63 | 0.77 | 1.39 | 0.01 | -0.12 | 0.09 | 0.26 | 0.01 | -0.49 | -0.48 | -0.34
10 | Clc1ccccc1C(c1ccccc1)(c1ccccc1)n1ccnc1 [Clotrimazole] | 11.89 ± 0.097 | 4.9 | -2.83 | -0.04 | 6.9 | -0.93 | 1.9 | 6.05 | 6.35 | 18.8 | 3.78 | 15.2 | 7.76 | 5.41 | 9.79 | -9.07 | –
11 | COC(=O)Nc1nc2cc(C(=O)c3ccccc3)ccc2[nH]1 [Mebendazole] | 12.07 ± 0.077 | -0.56 | 0.37 | 1.91 | 1.06 | 0.33 | 1.32 | 1.02 | 1.39 | – | -0.05 | 1.83 | 1.64 | 0.4 | 1.44 | -1.69 | 0.26
12 | CC[C@H](C)C(=O)O[C@H]1C[C@H](O)C=C2C=C[C@H](C)[C@H](CC[C@@H](O)C[C@@H](O)CC(=O)O)[C@H]21 [Pravastatin] | 12.2 ± 0.19 | 0.52 | -0.43 | 1.19 | 0.39 | 0.89 | 0.2 | 0.47 | 1.19 | 1.36 | -0.44 | -0.51 | 1.56 | 0.59 | -0.51 | -1.08 | –
13 | Clc1ccc(C(Cn2ccnc2)OCc2ccc(Sc3ccccc3)cc2)c(Cl)c1 (stereo not drawn) [Fenticonazole Nitrate] | 10.7 ± 0.2 | -13.8 | 4.64 | 4.22 | 25 | 4.88 | -5.38 | -6.61 | 28.7 | -3.35 | 14.8 | 30.4 | 4.77 | -1.04 | 109 | – | 62.4
14 | CC[C@H]1OC(=O)[C@H](C)[C@@H](O[C@H]2C[C@@](C)(OC)[C@@H](O)[C@H](C)O2)[C@H](C)[C@@H](O[C@@H]2O[C@H](C)C[C@H](N(C)C)[C@H]2O)[C@](C)(O)C[C@@H](C)CN(C)[C@H](C)[C@@H](O)[C@]1(C)O [Azithromycin Dihydrate] | 12.5 ± 0.38 | 0.58 | 0.09 | – | 0.7 | -0.14 | -0.45 | 0.39 | -0.53 | 0.16 | -0.73 | 0.07 | 0.97 | -0.75 | -0.18 | -0.48 | 0.05
